# M1 antag = antagonists of human M1 muscarinic receptor. AID 588852. inhibition, % at 3 µM. P11229. CHO-K1 hM1, Fluo-8 calcium fluorescence, ACh EC80 antagonist. actives 1.3% (n = 360,000);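 active = percent inhibition above its own plate's cutoff, namely the mean of that plate's compound wells plus 3 SD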;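 note: peak over basal fluorescence ratio during 140 s after agonist addition; 0% = ACh EC80 plus DMSO and 100% = DMSO alone without agonist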
# Target sequence (P11229 whole entry, looked up): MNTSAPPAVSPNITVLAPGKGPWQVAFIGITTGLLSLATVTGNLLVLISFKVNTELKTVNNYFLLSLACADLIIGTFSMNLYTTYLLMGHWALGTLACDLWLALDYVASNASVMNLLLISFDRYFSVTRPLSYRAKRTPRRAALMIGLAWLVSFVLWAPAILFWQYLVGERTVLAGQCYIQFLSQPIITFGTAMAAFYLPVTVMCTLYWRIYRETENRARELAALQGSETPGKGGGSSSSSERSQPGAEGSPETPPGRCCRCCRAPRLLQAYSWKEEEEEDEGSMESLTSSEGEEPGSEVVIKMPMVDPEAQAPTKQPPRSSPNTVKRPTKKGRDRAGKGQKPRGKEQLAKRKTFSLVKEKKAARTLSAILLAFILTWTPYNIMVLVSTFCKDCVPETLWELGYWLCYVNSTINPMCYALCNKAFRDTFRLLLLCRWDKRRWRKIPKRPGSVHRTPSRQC
# M1 PAM parental = M1 PAM counterscreen hit in parental CHO-K1 cells; ATP EC20, Fluo-8 calcium fluorescence; 0% at ATP EC20, 100% at ATP max; activation, % at 3 µM; actives 0.02% (n = 360,000); AID 602247;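 active = activation above the run cutoff, the mean activation of all test compounds plus 3 SD, cut at about 40% in these data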;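 note: peak over basal fluorescence ratio in a 140 s read after ATP addition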
# M1 ag = agonists of human M1 muscarinic receptor; actives 0.33% (n = 360,000); CHO-K1 hM1, Fluo-8 calcium fluorescence, agonist mode; 0% DMSO, 100% acetylcholine EC100; activation, % at 3 µM;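 active = activation above the run's mean compound activation plus 3 SD, cut at about 16% in these data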;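 note: peak over basal fluorescence ratio within a 140 s kinetic read after compound addition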
# CHO-K1 Ca antag = M1 antagonist counterscreen hit in parental CHO-K1 cells | ATP-induced calcium, Fluo-8 fluorescence | actives 0.6% (n = 360,000) | inhibition, % at 3 µM;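 active = inhibition above a per-plate cutoff, the plate's mean sample inhibition plus 3 SD, cut at about 24% in these data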;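 note: 0% = DMSO plus EC80 ATP and 100% = DMSO alone without ATP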
# CHRM1 PAM = positive allosteric modulators of human M1 muscarinic receptor | P11229 | CHO-K1 hM1, Fluo-8 calcium fluorescence, ACh EC20; 0% = ACh EC20, 100% = maximal ACh | activation, % at 3 µM | actives 0.088% (n = 360,000) | AID 588819; in the data active = activation above about 19%, passing the limit was not always enough
# M1 ag parental = nonselective activator or artifact in parental CHO-K1 cells. Fluo-8 calcium fluorescence; scaled to maximal ATP response, vehicle zero. activation, % at 3 µM. actives 0.48% (n = 360,000); in the data active = activation above about 15%;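 note: untransfected CHO-K1 host cells lacking M1 receptor as counterscreen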
# Numbers without * were called inactive; . = no result shown. Rows were chosen to be rich in hits. Some 2.3% of all compounds tested hit in one or more screens of this group.
SMILES,M1 antag,M1 PAM parental,M1 ag,CHO-K1 Ca antag,CHRM1 PAM,M1 ag parental
Cc1ccc(COn2c(-c3ccc(Cl)cc3Cl)nc3ncccc32)cc1,35.0*,10.9,-5.6,-16.3,-21.7,0.6
CCc1ccc2c(c1)Sc1ccccc1CC2N1CCN(C)CC1 (centres undefined),52.5*,17.5,0.3,-2.2,-22.5,10.2
CCCNC(=O)c1ccc(S(=O)(=O)c2ccc(OC)cc2)c([N+](=O)[O-])c1,16.9,-5.7,-2.3,8.5,-14.5,16.3*
COc1ccc(C(CNc2ncnc3sc(C)c(C)c23)N(C)C)cc1 (centres undefined),23.1*,26.3,-11.9,-14.2,-27.6,1.4
CCC(c1nnnn1-c1ccc2c(c1)OCCO2)N1CCN(C(C)=O)CC1 (centres undefined),.,-7.3,.,8.2,.,0.2
CCOc1cc(S(=O)(=O)NCc2ccncc2)ccc1Cl,23.2,-15.2,0.8,55.2*,-18.7,12.1
CC(C)(C)C(=O)Nc1cccc(OC(F)(F)C(F)Cl)c1 (centres undefined),-5.6,7.9,-7.0,-4.7,2.6,1.0
C[C@H](CO)N1C[C@H](C)[C@@H](CN(C)S(=O)(=O)c2ccccc2)Oc2ccc(NC(=O)CCN3CCOCC3)cc2C1=O,34.8*,-3.6,-11.9,1.7,-33.2,-0.5
O=C(CCNS(=O)(=O)c1ccc2nsnc2c1)N1CCN(c2ccncc2)CC1,61.8*,9.8,-10.4,-15.9,-29.8,0.2
COc1ccccc1CN(C)C(=O)CN1C(=O)c2ccccc2C1=O,2.5,3.2,-3.5,-7.0,1.9,0.2
CCCS(=O)(=O)NC(=O)C1(C)CCCN(C(=O)c2ccccc2Br)C1 (centres undefined),-3.0,-6.6,-1.3,1.4,4.9,0.0
CC(OC(=O)c1ccc2ncsc2c1)C(=O)Nc1cccc(Cl)c1 (centres undefined),32.3*,-5.1,-4.0,8.9,-14.5,0.1
Cc1ccc(CS(=O)(=O)c2ncc(Cl)c(C(=O)Nc3ccc(OC(F)F)cc3)n2)cc1,15.6,-27.8,-2.6,23.8*,1.6,-0.7
CC(=O)CC(C)(C)NC(C)=S,-7.5,9.9,-1.5,-2.3,2.5,0.1
Cc1cc(C)cc(OCC(=O)OCC(=O)N2CCc3ccccc32)c1,-12.8,-16.6,-3.0,12.2,3.7,9.9
Cc1cc(N/N=C/c2ccc3c(c2)OCO3)nc2ccccc12,-3.6,-16.1,-5.0,-6.9,-2.3,0.3
CCCCn1c(N)c(N(CCOC)C(=O)c2oc3c(Cl)cccc3c2C)c(=O)[nH]c1=O,0.1,6.0,0.1,-2.5,-6.0,3.5
CC(C(=O)NC(C)(C)C)N(Cc1cccs1)C(=O)CCN1CCc2ccccc21 (centres undefined),5.5,1.6,-4.8,4.3,-3.0,22.5*
CCCCNC(=S)NC(=O)c1ccc([N+](=O)[O-])cc1,-4.2,5.4,-4.8,-9.4,-0.4,-0.1
CC(C)[C@H](CN1CCC[C@H]1CN1C(N)=NC[C@@H]1Cc1ccccc1)N1C[C@@H](Cc2ccccc2)N(CCc2ccc(Cl)c(Cl)c2)C1=N,14.1,-1.5,-10.8,-6.5,-10.3,-0.3
CCNC(=S)NC1CC2CCCC(C1)N2CCc1ccccc1 (centres undefined),72.4*,10.1,-8.3,-6.8,-27.5,0.2
CCOC(=O)c1cc(C(C)(C)C)n(CCCN2CCOCC2)c1C,-10.1,16.6,-3.4,-13.9,5.2,1.0
Cc1nc(C(F)(F)F)ccc1C(=O)N1CCCCC1,-3.0,-3.0,-0.8,-1.5,4.9,-0.2
CCC1=NN(S(=O)(=O)c2ccc(C)cc2)C(O)(C(F)(F)F)C1 (centres undefined),-2.6,19.2,-5.7,-3.3,7.2,0.5
CN1C(=S)N(c2cccnc2)C(=O)/C1=C\c1ccc(C(C)(C)C)cc1,8.2,11.1,-1.3,-0.9,2.5,15.1
SMILES,M1 antag,M1 PAM parental,M1 ag,CHO-K1 Ca antag,CHRM1 PAM,M1 ag parental
Cc1cc(OC(=O)c2c(Cl)cc(Cl)cc2Cl)nc(C)n1,-17.1,21.6,-4.1,-20.8,24.4*,0.1
CCc1ccc(CN2CCC(n3nccc3NC(=O)C3CCCC3)CC2)cc1,-7.8,3.8,-0.2,-9.1,5.7,0.2
CC(=O)c1ccc(N2CCN(CC(O)COC(c3ccccc3)c3ccccc3)CC2)cc1 (centres undefined),91.0*,17.6,-14.2,14.8,-36.4,2.3
CCCCS/C(=C(/C#N)C(N)=O)c1cc2c([nH]1)CCCC2,25.0*,7.8,-6.2,7.2,-25.4,-0.3
C[C@H]1CN([C@@H](C)CO)C(=O)c2cc(Br)cnc2O[C@@H]1CN(C)C(=O)c1ccncc1,-12.0,11.4,-5.5,-1.7,5.2,0.9
O=C(c1cccc(NS(=O)(=O)c2ccccc2)c1)N1CCCCC1,1.9,7.8,-4.6,-11.9,1.9,0.7
C=CCc1cccc(/C=N/NC(=O)c2ccccc2Br)c1O,-2.6,44.2*,-8.3,-16.4,10.2,1.4
Cc1cc(NC(=O)c2ccc(N(C)S(=O)(=O)c3ccccc3)cc2)no1,15.2,-4.9,-1.1,-19.1,-17.8,16.9*
CC(C)(C)NC(=O)NC(=O)COC(=O)c1ccc(OC(F)(F)F)cc1,-4.4,3.4,-7.4,-2.0,1.2,0.2
CN1\C(=C/C=C/C=C/C=[N+](C)C)C(C)(C)c2ccccc21,47.0*,-4.4,52.6*,14.2,-20.1,25.7*
O=C(NC(c1ccc(-c2ccccc2)cc1)c1cnccn1)C1CCN(CCN2C(=O)c3ccccc3C2=O)CC1 (centres undefined),21.5,-14.4,-3.8,29.6*,-11.9,0.2
CCOc1ccc(NS(=O)(=O)c2cc3c(cc2C)N(C)CCO3)cc1,23.9,13.7,-0.7,13.4,-15.9,7.3
COc1ccc(C2=CSC3=NCCN23)cc1OC,8.0,9.7,-3.4,-2.4,-4.2,0.3
COc1cccc2sc(Nc3nnc(-c4ccccc4Cl)o3)nc12,-4.3,-9.2,1.3,29.4*,1.0,-0.2
CN(CC(=O)Nc1ccc(F)cc1)C(=O)CNC(=O)C1CCCCC1,8.1,-4.7,-3.6,-12.6,-2.6,-0.2
Cc1ccccc1C(=O)Nc1cc(C(F)(F)F)ccc1-n1cncn1,-1.2,-3.1,-1.9,5.9,5.9,-0.4
COc1ccc(-c2nc(CS(=O)CC(=O)NCCN3CCCCC3C)c(C)o2)cc1OC (centres undefined),-5.3,13.3,-10.9,-7.2,0.9,-0.7
O=S(=O)(c1ccccc1)N1CCC(O)(CSc2ccc(Cl)cc2)CC1,27.4,-15.7,1.3,28.9*,-6.8,5.9
CCC(=O)c1ccc(N2CCN(C(=O)c3cccs3)CC2)c(F)c1,-12.1,-10.4,-1.1,25.5*,6.4,3.3
